# Results filed as inconclusive are left out. Where a call stands in place of a potency, no number is given. Calls of active or inactive are those of the source. Calls come from the whole dose curve; as a rule, active = well fitted curve in the direction sought with a large enough effect; inconclusive = small, poorly fitted or top-dose-only effect, or another doubt; inactive = no such curve, though single readings can be large; an effect the other way counts as inactive or inconclusive.
# Key:
# [1] = biological target: Aldehyde dehydrogenase, mitochondrial (Homo sapiens) (UniProt P05091); assay: qHTS for Inhibitors of the Aldehyde Dehydrogenase Family (ALDH2) Primary screen (AID 2061308); conditions: ALDH2 enzyme inhibition qHTS, 1536-well; series mostly up to 56 µM; note: nearly all actives have a fitted effect of over 55% in size
# [2] = biological target: Retinaldehyde dehydrogenase 3 (Homo sapiens) (UniProt P47895); assay: qHTS for Inhibitors of the Aldehyde Dehydrogenase Family (ALDH1A3) Primary screen (AID 2061315); conditions: ALDH inhibition qHTS; series mostly up to 56 µM
SMILES,Potency [1],Potency [2]
c1cncc(CNc2ncnc3ccc(-c4ccc5c(c4)OCCO5)cc23)c1,inactive,inactive
FC(F)(F)c1cccc(-c2nc(NCc3ccc(-c4cccnc4)cc3)c3ccccc3n2)c1,inactive,inactive
O=C(OCC#CCSc1nnc(-c2cccc3ccccc23)o1)c1ccc(OC(F)(F)F)cc1,inactive,inactive
CC(=O)c1ccc(N2CCN(S(=O)(=O)c3ccc4c(c3)CCCC(=O)N4)CC2)cc1,inactive,inactive
CCCCNc1nc(C)nc2c1nc(-c1ccccc1)n2CC1CCN(C)CC1,inactive,inactive
Cc1cc2c(s1)c1cnn(Cc3ccc(F)cc3Cl)c(=O)c1n2C,inactive,inactive
CC(C)c1ccc(=O)n(CC(=O)NCCc2ccccc2)n1,inactive,inactive
CCC12CCCN3CCc4c(n(c5ccccc45)C(O)C1)C32 (stereo unspecified),inactive,inactive
Cc1nc(N2CCOCC2)c2nc(-c3ccccc3)n(C(C)CN(C)C)c2n1 (stereo unspecified),inactive,inactive
Cc1c(Br)cc(F)c([S+](=O)([O-])N2CCN([S+](=O)([O-])c3ccc4c(c3)OCCO4)CC2)c1F,inactive,inactive
Cc1ccc(S(=O)(=O)N2CCN(c3nc(-c4ccco4)nc4ccccc34)CC2)cc1,inactive,inactive
CCC(=O)NC(c1cc(Cl)c2cccnc2c1O)C(C)C (stereo unspecified),inactive,inactive
C=C[C@H]1C(O[C@@H]2O[C@H](CO)[C@@H](O)[C@H](O)[C@H]2O)OC=C2C(=O)N3CCc4c([nH]c5ccccc45)[C@H]3C[C@H]21 (stereo partly specified),inactive,inactive
C/C=C(\C)C(=O)O[C@H]1C=C(CO)C(=O)[C@H](OC(C)=O)[C@H]1C(C)C,inactive,inactive
Cc1onc(-c2ccccc2Cl)c1C(=O)N[C@@H]1C(=O)N2[C@@H]1SC(C)(C)[C@@H]2C(=O)O,inactive,inactive
Nc1nc2c(ncn2C2OC3COP(=O)(O)OC3C2O)c(=O)[nH]1 (stereo unspecified),inactive,inactive
O=C1CCCC2=C1C(c1ccc(F)cc1)N=C(Nc1nc3ccccc3o1)N2 (stereo unspecified),inactive,inactive
Cc1ccc(OCCn2c(CCNC(=O)c3c(F)cccc3F)nc3ccccc32)cc1,inactive,inactive

# From PubChem BioAssay (NCATS)
